PubChem BioAssay AID1159524 (National Center for Advancing Translational Sciences (NCATS), 2015)
Out of some 410,000 compounds screened, about 5,100 (1.2%) were called active. A call without a number means that no potency is given here. Inconclusive results (about 8%) are left out. Calls follow the shape of the full dose curve; tested in HEK293T cells. Many of the other results were omitted from the sample, so actives are more common in it than they were.

Assay: High Throughput Screening for Foot and Mouth Disease Virus Antivirals; also: read-out not given here; nearly all actives have a fitted effect of over 45% in size
Conditions: FMDV antiviral cell-based qHTS; series mostly up to 57.9 µM
Potency is read from the fitted curve at half-maximal effect.

Structure (SMILES) | Potency
Cc1ccc2nc(CNC(=O)c3ccccc3)[nH]c2c1 | inactive
CCOC(=O)c1c(NC(=O)COC(=O)c2ccc(S(=O)(=O)C(F)F)cc2)sc(C(=O)N(C)C)c1C | inactive
Cc1cc(N2C(=O)c3ccc(C(=O)NCc4ccccc4)cc3C2=O)no1 | inactive
Cc1ccc(CCNC(=O)c2ccc3c(c2)nc2n3CCC(C)C2)cc1 (stereo not given) | inactive
COc1ccccc1-n1nnnc1S(=O)(=O)Cc1ccc(Cl)cc1 | 10 µM (active)
COc1ccc2[nH]cc(CCNc3cc(-c4ccccc4CN(C)C)ncn3)c2c1 | inactive
Nc1nc2nc(Cl)[nH]c2c(=O)[nH]1 | inactive
Cc1ccc(Cl)cc1NC(=O)CSc1nc2ccccc2nc1Cc1ccccc1 | inactive
Cc1ccc(Cn2cc(CN3CC(N4CCN(C)CC4)CS3(=O)=O)nn2)cc1 (stereo not given) | inactive
CCS(=O)(=O)c1ncc(N(Cc2ccc(F)cc2)Cc2ccco2)c(C(=O)Nc2cc(C)ccc2C)n1 | inactive
CCCC1OC23CCCCC2C(C#N)(C#N)C1(C#N)C(=N)O3 (stereo not given) | 20 µM (active)
CC(C)(C)OC(=O)NNc1c2ccccc2nc2ccccc12 | 20 µM (active)
Cc1cccn2c(CNCC(C)Oc3cccnc3)c(C(=O)N3CCOCC3)nc12 (stereo not given) | 4.47 µM (active)
Cc1nc2ccn(Cc3cccs3)c(=O)c2cc1C(=O)NCc1ccc(Cl)cc1 | inactive
Cc1ccc(CSc2nc3[nH]ncc3c(=O)[nH]2)cc1 | inactive
Cc1ccc(NC(=O)c2cnc(SCC(=O)NCC3CCCO3)n(C)c2=O)cc1 (stereo not given) | 25.1 µM (active)
COc1ccc(CN2C(=O)C(NC(=O)c3cccc(C)c3)(C(F)(F)F)N=C2c2ccccc2)cc1 (stereo not given) | inactive
CCc1nn(CCCC(=O)NCc2ccccc2OC)c(=O)c2cc3occc3n12 | inactive
CCOC(=O)c1c(C)[nH]c(C)c1S(=O)(=O)N1CCC(C(=O)Nc2ccc(C)c(Cl)c2)CC1 | inactive
COc1ccc(S(=O)(=O)NCc2cccn2Cc2cccc(C)c2)cc1 | inactive
CC(C)C(N)C(=O)OCCOCn1cnc2c(=O)[nH]c(N)nc21 (stereo not given) | inactive
COCCn1c(=O)c(-c2cccs2)nc2cnc(N3CCN(C)CC3)nc21 | inactive
C/C(=N\NC(=O)c1ccccc1F)c1ccccn1 | 12.6 µM (active)
O=C(CSc1nc(=O)n(Cc2cccnc2)c2c1CCC2)Nc1ccc(F)cc1F | inactive
COc1ccc(CN2CCOc3c(cc(-c4ncc(C(F)(F)F)cc4Cl)cc3OCC3CCCO3)C2)c(O)c1 (stereo not given) | inactive

Structure (SMILES) | Potency
CC(CCC(=O)O)C1CCC2C3C(O)C[C@@H]4CC(O)CC[C@@]4(C)C3CC[C@@]12C (stereo not given in full) | inactive
CC(C)(C)OC(=O)N[C@H](C(=O)OC(C)(C)C)c1ccc(Br)cc1 | inactive
COc1ccc(S(=O)(=O)N2CCCCCC2)cc1C(=O)N(C)Cc1cccc(OC)c1OC | inactive
COc1ccc(N2CCN(C(=O)CSc3nnc4ncccn34)CC2)cc1 | inactive
CCCCn1c(SCc2ncc(-c3ccccc3)o2)nc2cc(S(N)(=O)=O)ccc21 | 28.2 µM (active)
CC(C)C(NS(=O)(=O)c1ccc(-c2ccc(Br)cc2)cc1)C(=O)O (stereo not given) | inactive
Cc1ccn2c(c1)nc(=O)c1cc(S(=O)(=O)N3CCC(C)CC3)ccc12 | 11.2 µM (active)
CN(CC(=O)Nc1cccc(C(F)(F)F)c1)S(=O)(=O)c1cccs1 | inactive
CN1/C(=C\C=C2\N=C(c3ccc(F)cc3)OC2=O)C(C)(C)c2ccccc21 | inactive
N#Cc1cccc(-c2nc3cnc(N4CCNCC4)nc3n(C3CC3)c2=O)c1 | inactive
O=C(CN1Cc2ccccc2OC(c2ccccc2)C1)N1CCCCC1c1cccnc1 (stereo not given) | inactive
Cc1ccc(C(=O)NNC(=O)OC(C)(C)C)c(Cl)c1 | inactive
O=C(c1ccc(F)cc1)C1CCN(CCCCc2ccccc2)CC1 | inactive
CC1=CC(C)(C)Nc2ccc(OC(=O)CN3C(=O)C4CCCCC4C3=O)cc21 (stereo not given) | 20 µM (active)
COc1ccc(CCNC(=O)CCCCn2c(=O)c3ccccc3n(Cc3ccccc3)c2=O)cc1OC | inactive
COc1cc(CC(=O)Nc2nc(-c3ccc(F)c(F)c3)cs2)cc(OC)c1OC | 20 µM (active)
CCC1CN(CCNC(=O)c2ccsc2)Cc2cc(OC)ccc2O1 (stereo not given) | inactive
COc1ccc(CCC(=O)c2c(O)cc(OC3OC(CO)C(O)C(O)C3O[C@@H]3OC(C)C(O)C(O)C3O)cc2O)cc1O (stereo not given in full) | inactive
CCNCCCNCCCNCCCNCC | inactive
Cc1ccc(C)c(N2CCN(C(=O)Cn3nc(C)c4sc5ccccc5c4c3=O)CC2)c1 | inactive
O=C(Nc1ccccc1Cl)N1CCC(CN2CCCC2)CC1 | inactive
FC(F)(F)c1cccc(-c2cn[nH]c2C2CCCN(Cc3cccn3-c3ccccn3)C2)c1 (stereo not given) | inactive
COc1ccc(C(=O)Nc2nc(-c3ccc(S(=O)(=O)N4CCOCC4)cc3)cs2)cc1 | 7.94 µM (active)
COc1cccc(-c2ccc(O)c(CNC3CN4CCC3CC4)c2)n1 (stereo not given) | inactive
NS(=O)(=O)c1ccc(NC(=O)COC(=O)C2(c3ccc(F)cc3)CCCC2)cc1 | 17.8 µM (active)

Structure (SMILES) | Potency
O=C(COc1ccc(S(=O)(=O)N2CCCC2)cc1[N+](=O)[O-])N1CCCCC1 | inactive
CCCNS(=O)(=O)c1ccc(CCC(=O)N2CCCC2)cc1 | inactive
COc1ccccc1C(=O)OCC(=O)NCCNC(=O)COC(=O)c1ccccc1OC | inactive
CCOc1ccc(NC(=O)CN(Cc2ccccc2)S(=O)(=O)c2ccc(Cl)cc2)cc1 | inactive
O=C(O)C1CCN(c2ncnc3ccc(-c4ccccc4C(F)(F)F)cc23)CC1 | inactive
c1ccc(Nc2nc(N3CCOCC3)c3ccccc3n2)cc1 | 11.2 µM (active)
COc1ccccc1Cc1c(-c2ccc(Cl)cc2)nc2c3ccccc3ccn12 | inactive
Cc1cccc(CC(=O)Nc2cccc(-c3cn4cccnc4n3)c2)c1 | inactive
O=C(CCS(=O)(=O)c1ccc2c(c1)NC(=O)CO2)Nc1cccc(C(F)(F)F)c1 | inactive
COC(C[C@@H]1O[C@@H]1C(=O)[C@H](C)OCc1ccccc1)OC | inactive
CCSc1ncc(Cl)c(C(=O)Nc2c(C(=O)c3ccccc3)oc3ccccc23)n1 | inactive
Cc1cccc(Nc2cc(C)nc(-n3nc(C)cc3C)n2)c1 | inactive
O=C(NC1(C(F)(F)F)N=C(c2ccccc2)N(C2CCCCC2)C1=O)c1ccccc1F (stereo not given) | inactive
CC(=O)N1CCC2(CCCN(c3ncccn3)C2)CC1 | inactive
Cn1c(=O)c(CCc2ccccc2)nc2cnc(Nc3ccccc3)nc21 | inactive
CCN(CC)S(=O)(=O)c1ccc2c(c1)N(CC(=O)NCC(C)c1ccccc1)C(=O)CO2 (stereo not given) | inactive
COc1ccccc1CNc1ccnc(-c2c(C)noc2C)n1 | inactive
COc1ccc(NC(=O)C(=O)NCc2ccco2)cc1 | inactive
COC(=O)N1CCC2(CCCN(c3ccncc3)C2)CC1 | inactive
COc1ccccc1-c1ccnc(-n2ncc(C(=O)NCCc3ccncc3)c2C)n1 | inactive
O=C(Nc1cccc(F)c1)N1CC2(CCN(C(=O)c3csnn3)CC2)C1 | inactive
CC(C)CCNC(=O)c1ccc2c(Cl)c3c(nc2c1)CCC3 | inactive
CCc1noc(C)c1C(=O)NCCN1Cc2cc(OC)ccc2OC(CC)C1 (stereo not given) | inactive
N#CCCN(C(=O)COC(=O)c1ccc2c(c1)OCCO2)c1ccccc1 | inactive
O=C(OC12CC3CC(CC(C3)C1)C2)c1ccc(NCc2cc(O)ccc2O)cc1 | 12.6 µM (active)

Structure (SMILES) | Potency
CCOC(=O)c1scc(-c2ccccc2)c1S(=O)(=O)Nc1ccccc1F | inactive
CCOc1ccc(C)cc1S(=O)(=O)NC1CCCCCC1 | inactive
CC(=O)Nc1cccc(OCC(=O)/C=C2\N(C)c3ccccc3C2(C)C)c1 | 25.1 µM (active)
CCOc1ccc(N/C=C/C(=O)c2ccccc2)cc1 | 10 µM (active)
Cc1cccc(N2CCC(NCc3c(C(=O)N4CCCCC4)nc4c(C)cccn34)CC2)c1 | inactive
Cc1ccc(C(=O)Nc2ccc(OCc3cc(=O)n4c(C)csc4n3)cc2)cc1 | inactive
COc1cc(NC(=O)Cn2c(=O)n(Cc3ccco3)c(=O)c3oc4ccccc4c32)cc(OC)c1 | inactive
Cn1c(SCC(=O)N2CCCc3ccccc32)nc2ccccc2c1=O | 12.6 µM (active)
COc1ccc(CNC(=O)COC(=O)c2c(C)nn(-c3ccccc3)c2C)cc1OC | 39.8 µM (active)
COCCNc1ccnc(-c2cccc(NS(C)(=O)=O)c2)n1 | inactive
COc1cc(OC)c2c(c1Cl)OC1(C2=O)C(O)=CC(=O)CC1C (stereo not given) | inactive
COc1ccc(CCNC(=O)c2c3c(nc4ccccc24)C(=O)N(C2CCCCC2)C3)cc1OC | inactive
O=c1c(NCc2cccs2)nccn1-c1ccccc1 | inactive
COc1ccc(Nc2cc(C(=O)NCCCN(C)c3ccccc3)c3ccccc3n2)c(OC)c1 | inactive
COc1ccc(C(=O)/C=C/Nc2ccccn2)cc1 | 8.91 µM (active)
CCc1nc(SCC(=O)Nc2ccccc2OC)n[nH]1 | inactive
Cc1ccccc1OCC(=O)NNC(=O)c1cc(S(=O)(=O)N(C)C)ccc1N1CCCC1 | inactive
Cc1ccc2nc(COc3ccc(N(C)S(=O)(=O)c4ccccc4)cc3)cc(=O)n2c1 | 31.6 µM (active)
COc1cccc(N2CCN(C(=O)Nc3ccc4c(c3)NC(=O)CO4)CC2)c1 | inactive
O=C1NC(CC(=O)N2CCC(n3c(C4CCC4)nc4cccnc43)CC2)c2ccccc21 (stereo not given) | inactive
CC1(C(=O)NS(=O)(=O)c2ccccc2)CCN1C(=O)C/C=C/c1ccccc1 (stereo not given) | inactive
COc1cccc2oc(CCc3ccccc3)cc(=O)c12 | inactive
CCn1cc(C(=O)NCc2ccccc2)c(=O)c2cc(S(=O)(=O)N3CCCCC3)ccc21 | inactive
O=C(CSc1nc2ccc(Nc3nc(N4CCOCC4)nc(N4CCOCC4)n3)cc2s1)NCc1ccco1 | inactive
COc1cccc(-n2cc(C(=O)NCc3cccc(Cl)c3)c3ccccc3c2=O)c1 | inactive
